Results on seven compounds are retold here after PubChem BioAssay AID624450 (Southern Research Specialized Biocontainment Screening …, 2012).

Molecules are shown by their SMILES. Values without a mark were called inactive. How the calls were made is not given here.

The assay in a line: Vero 76 cell cytotoxicity, cytotoxicity control for VEEV inhibitor project, set 7 (AID 624450). The settings on record: Vero 76 cell viability, cytotoxicity counter-screen; series mostly up to 25 µM; viability: at the top concentration.
As for `COc1cccc(-n2c(CN3CCNCC3)nc3ccc([N+](=O)[O-])cc3c2=O)c1`, the “viability” value is 84.9%.

On to `COc1ccc(-n2c(CN3CCNCC3)nc3ccc([N+](=O)[O-])cc3c2=O)cc1`, for which the “viability” value was 85.9%.

`CCN1CCN(Cc2nc3ccc(C(=O)O)cc3c(=O)n2-c2ccccc2)CC1`: the “viability” value was 87.7%.

For the compound `CCN1CCN(Cc2nc3ccc([N+](=O)[O-])cc3c(=O)n2-c2ccccc2F)CC1`, the “viability” value was 78.8%.

Consider `COc1ccccc1-n1c(CN2CCNCC2)nc2ccc([N+](=O)[O-])cc2c1=O`, for which the “viability” value was 75.6%.

As for `CCN1CCN(Cc2nc3ccc([N+](=O)[O-])cc3c(=O)n2C)CC1`, the “viability” value was 85.9%.

For the compound `O=c1c2cc([N+](=O)[O-])ccc2nc(CN2CCNCC2)n1-c1ccsc1`, the “viability” value was 84.1%.
